Rows were chosen to be rich in hits. Some 2.1% of all compounds tested hit in one or more screens of this group.
TDP43 rescue – inhibitors of TDP-43 toxicity in yeast. Potency, µM (highest dose often 46.1 µM), most hits filed as activators. TDP-43 expressing yeast growth rescue, BacTiter-Glo, 24 h. 410,000 compounds, 1.8% hits. AID 652104; further: nearly all actives have a fitted effect of over 50% in size
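In this qHTS, compounds that restore growth of yeast expressing TDP-43 appear as activators. Cells (OD600=0.02, galactose medium, raffinose-pregrown) are incubated with compound 24 hr at 30 deg C and growth is quantified by BacTiter-Glo.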
FUS suppressor – suppressors of FUS proteinopathy in yeast | Potency, µM (highest dose often 76.6 µM), usual class: activators | 390,000 compounds, 0.24% hits | S. cerevisiae FUS-expressing, growth rescue, OD600, 24 h | AID 1347120; further: nearly all actives have a fitted effect of over 55% in size
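Yeast FUS proteinopathy model; galactose-induced FUS (2%), starting OD 0.005. Cpds in dilution series, 24hr, 30C, 99% humidity. Abs 600 nm growth. Pos ctrl CP55940 (top 92uM final); neg ctrl DMSO.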
Abeta yeast res – restores growth of yeast expressing A-beta42 peptide. yeast expressing A-beta42, growth rescue, OD600, 48 h; response scale: 0% DMSO, 100% iron-clioquinol control. Potency, µM (titrated, usually from 46.1 µM), hits mostly activators. 410,000 compounds, 0.063% hits; further: nearly all actives have a fitted effect of over 55% in size
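Yeast growth medium received pinned compounds, then yeast cells expressing toxic A-beta were added; plates incubated at 30 C for 48 hr. Growth read as absorbance at 600 nm, normalized to DMSO and equimolar FeCl3 plus clioquinol controls.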
aSyn rescue – rescues yeast growth from alpha-synuclein toxicity | AID 652106 | Potency, µM (highest dose often 46.1 µM), hits mostly activators | 370,000 compounds, 0.14% hits | Yeast expressing alpha-synuclein, growth rescue, BacTiter-Glo, 24 h; further: nearly all actives have a fitted effect of over 65% in size
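Readout is rescue of growth in alpha-synuclein-expressing yeast, so inhibitors of toxicity appear as activators. Growth after 24 hr at 30 deg C in galactose medium is quantified by luminescence.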
Hits are given with their value; - = inactive; ? = inconclusive; . = no result given; [ ] = another dose, or the depositor's remark. The call rests on the fitted dose curve; in most records, active means well fitted curve in the direction sought with a large enough effect; inconclusive means small, poorly fitted or top-dose-only effect, or another doubt; inactive means no such curve, though single readings can be large; an effect the other way counts as inactive or inconclusive.

SMILES	TDP43 rescue	FUS suppressor	Abeta yeast res	aSyn rescue
Cc1nc(S(=O)(=O)c2ccc(Cl)cc2Cl)nc2c1CCC2	-	-	-	-
Cc1ccc(-n2ncc3c(NCc4ccccc4)ncnc32)cc1	-	-	-	-
CCOc1cccc(NC(=O)C2CC(=O)N(CC)C(=Nc3ccc(F)cc3)S2)c1 (stereo unspecified)	22.4µM	-	?	?
Cn1c(SCC(=O)NCc2ccco2)nnc1-c1cccc(NC(=O)c2ccccc2)c1	.	.	.	-
O=c1sc(Nc2ccccc2)nc2ccsc12	17.8µM	-	-	-
C/C(=N\NC(N)=S)C1C2C3CC4C5CC(C42)C1C53 (stereo unspecified)	14.1µM	-	?	-
Cc1oc(-c2ccc3c(c2)OCCO3)cc1C(=O)O	-	.	-	-
COc1cc(OC)nc(-n2ncc(Br)c(Br)c2=O)n1	11.2µM	-	-	-
Cc1cc(-c2csc(N)n2)c(C)n1C	-	-	-	-
COc1ccc(C(=S)N2CCCC2)cc1Br	11µM	-	-	-
c1ccc2sc(NCC3CCCO3)nc2c1 (stereo unspecified)	-[0.397 µM]	-	-	-
O=C1CCCC2=C1C1(CCCC1)N=C(Nc1nc3cc(Br)ccc3o1)N2	.	-	.	.
CC(=O)c1cccc(N(C(=O)Cn2nnc3ccccc32)C(C(=O)NCc2ccccc2)c2ccc(F)cc2)c1 (stereo unspecified)	-	-	-	.
CC1(C(=O)NCc2ccc(F)c(F)c2)Cc2c(-c3cccc(C(F)(F)F)c3)ccnc2O1 (stereo unspecified)	-	-	-	?
Cc1nn(-c2ccccc2)c2sc(C(=O)NC3CCCC3)cc12	.	-	.	.
CC1CCCN(S(=O)(=O)c2ccc(S(=O)(=O)NC(C)c3cccs3)cc2)C1 (stereo unspecified)	-	31.6µM	-	-
CCOC(=O)CC(=O)CSc1nc(C)cc(C)c1C#N	-	-	-	-
Cc1ccc(Sc2ccc(NC(=O)CCl)cc2)c(C)c1	11µM	-	?	-
Cc1nc2cc(C(=O)N3CCN(C(=O)OCc4ccccc4)CC3)ccc2n1C1CCCC1	.	-	.	.
O=C(COC(=O)c1cccnc1Cl)c1cccc(Cl)c1	11µM	-	-	.
COCCCNc1nc2ccccc2nc1NS(=O)(=O)c1ccccc1	-	-	-	-
CCCCn1c(N)c(-c2nc3ccccc3s2)c2c([N+](=O)[O-])nn(C)c(=O)c21	-	40µM	-	-
C/C(=N\NC(=O)COc1ccccc1-c1ccccc1)c1ccccn1	?	-	-	17.8µM
Fc1ccccc1CNc1ncnc2sccc12	11.2µM	-	-	-
CCc1ccc(NC(=O)c2noc(C(C)C)c2[N+](=O)[O-])cc1	11.2µM	-	-	-
SMILES	TDP43 rescue	FUS suppressor	Abeta yeast res	aSyn rescue
Cc1ccc(-c2cc(-c3nnc(SCC(=O)NC4CCCCC4)n3N)[nH]n2)cc1	.	-	.	.
COc1ccc(OCCNc2cc(N3CCOCC3)ccc2[N+](=O)[O-])cc1	?	-	-	-
Clc1ccccc1N=C1NN=C(c2cccs2)CS1	11µM	-	-	-
CCCCOC(=O)CCN1C(=O)/C(=C/c2ccccc2)SC1=S	.	-	.	.
COc1cc2cncnc2cc1OCCCCC(N)=O	.	.	.	-
COc1ccc(C(=O)NNC(=S)NC(=O)c2ccc(Br)o2)cc1OC	3.5µM	-	-	-
CCC(=O)Nc1ccc(NCc2ccc(-c3ccccc3)cc2)cc1	13µM	-	-	-
Cc1c(-c2ccccc2Br)nc2ccccc2c1C(=O)O	-	.	-	-
CCc1nc2ccccc2c(C(=O)OC2CCOC2=O)c1C (stereo unspecified)	-	-	-	-
O=C(/C=C/c1ccc(F)cc1)NC(=S)NNC(=O)[C@H]1C[C@@H]1c1ccccc1	6.3µM	-	?	10µM
COc1ccccc1N1CCN(C(=O)c2ccc3c(Cl)c4c(nc3c2)CCCC4)CC1	20µM	?	-	-
COc1ccc(NC(=O)Nc2nnc(SCC(=O)Nc3cccc(C)c3C)s2)cc1	-	-	-	.
O=C1/C(=C\c2ccc([N+](=O)[O-])cc2)CCc2ccccc21	?	-	-	-
CCOC(=O)N1CCN(C(=O)C[C@@H]2C[C@@]3(C(=O)OCC)CCC=C3N(Cc3cccc4ccccc34)C2=O)CC1	15.8µM	-	-	-
Cc1nn(-c2ccccc2)c(OC(=O)C(C)(C)C)c1Sc1ccccc1	?	-	-	.
Cn1cnc2c1c(=O)n(Cc1ccccc1)c(=O)n2C	-	-	-	-
O=C(NN=Cc1ccc(-c2ccccc2)cc1)c1cc(-c2ccc(Cl)cc2)n[nH]1	.	-	.	.
Cc1ccc(S(=O)(=O)N(C)CCCN(C)c2nc(-c3cccs3)nc3ccccc23)cc1	.	.	.	-
COc1ccc(-c2cc3ccccc3[nH]2)cc1	-	-	-	-
COc1cccc(N2CCN(C(=O)c3cc4cc(Cl)ccc4[nH]3)CC2)c1	13µM	-	-	?
CCOC(=O)NC(=O)CSc1nc(-c2ccc(C)c(C)c2)cn1-c1ccccc1	35µM	-	-	-
N/C(=N\OC(=O)c1ccco1)c1ccc(Br)cc1	14.1µM	-	-	-
COc1ccc(-c2nc3ccccc3c(=O)n2O)cc1	-	-	-	31.6µM
Cc1onc(-c2ccccc2)c1-c1ccnn1C(=O)NC(C)C	11.2µM	-	-	-
N/C(=N\OC(=O)CC1CCCCC1)c1ccc([N+](=O)[O-])cc1	17.8µM	.	-	-
SMILES	TDP43 rescue	FUS suppressor	Abeta yeast res	aSyn rescue
Cc1cccc(N2CCN(C(=O)CS(=O)(=O)Cc3nc(-c4ccccc4C)oc3C)CC2C)c1 (stereo unspecified)	25µM	?	-	.
C=C1CC2(CC(c3ccccc3)OC(c3ccccc3)C2)OC1=O (stereo unspecified)	10µM	.	-	-
O=c1[nH]c2ccccc2c(O)c1-c1ccccc1	-	-	-	-
C[C@@H](c1ccccc1)N1C[C@@H](COCc2ccccc2)Oc2cc(N3CC[C@H](O)C3)ccc2S1(=O)=O	?	?	-	-
Cc1cc(-c2ccc(C)c(S(=O)(=O)NCc3ccc(Cl)cc3)c2)on1	32µM	-	-	.
Cc1c(NC(=O)C(C)OC(=O)c2c3c(nc4ccccc24)CCC3)c(=O)n(-c2ccccc2)n1C (stereo unspecified)	-	22µM	-	-
COc1ccc(Cl)cc1NC(=O)C1CCCN(c2ncnc3c2nc2n3CCCCC2)C1 (stereo unspecified)	14.1µM	-	-	-
Fc1ccc(C2=CC(c3ccc(F)cc3)n3c(nc4ccccc43)N2)cc1 (stereo unspecified)	22µM	-	-	.
CN(Cc1nc2ccccc2c(=O)[nH]1)C(=O)c1ccccc1OCc1ccc(Cl)cc1	20µM	-	-	-
O=C1C=C(/C=C/c2ccccc2)C[C@@H](c2ccc3c(c2)OCO3)C1	20µM	-	-	-
COc1ccc(C(=O)C2(C(=O)Nc3cc(C)cc(C)c3)CC(c3ccccc3C(F)(F)F)=NO2)cc1 (stereo unspecified)	.	-	.	.
c1cnc(SCCOc2cccc3ccccc23)nc1	11µM	-	-	-
O=C(Cn1nc(-c2ccc(Cl)cc2)ccc1=O)NCCc1ccccc1	-	-	-	-
O=C(c1cc([N+](=O)[O-])ccc1Cl)N1CCN(c2ccccn2)CC1	-	-	-	-
Cc1ccc(CCC(=O)Nc2ccc(Br)cc2)o1	-	-	-	-
COc1ccc(-c2cc(C#N)nc(Oc3ccc(Cl)cc3)n2)cc1	-	.	-	-
CC(=O)N1CCN(/[N+]([O-])=N/Oc2ccc([N+](=O)[O-])cc2[N+](=O)[O-])CC1	.	.	.	-
Cc1cccc(-c2nc3nc(C)cc(NC(C)c4ccccc4)n3n2)c1 (stereo unspecified)	25.1µM	-	-	-

From PubChem BioAssay
